Results on seven compounds are retold here after PubChem BioAssay (EPA / NIEHS).

For orientation: AC50 means the concentration at which the activity in the assay is half-maximal.

Common to all, as to details: mRNA level, 48 h; actives raise or lower the signal
Read-out in test [1]: Insulin-like growth factor-binding protein 1 (IGFBP1), IGFBP1 (gene 3484)
Description: LTEA_HepaRG_IGFBP1: Life Technologies and Expression Analysis (LTEA) Assay for Insulin-like growth factor-binding protein 1 (IGFBP1) using HepaRG (AID 2283508). In a few lines:
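Read-out is qRT-PCR transcript level normalized to three housekeeping genes, fitted in both directions against 0.5% DMSO. Differentiated HepaRG cells received eight half-log concentrations (top 100 uM) in duplicate for 48 h in serum-free induction medium.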

Read-out in test [2]: Interleukin 6 (IL6), IL6 (gene 3569)
Description: LTEA_HepaRG_IL6: Life Technologies and Expression Analysis (LTEA) Assay for Interleukin 6 (IL6) using HepaRG (AID 2283509). In short, it runs like this:
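Changes in IL6 mRNA, up or down relative to 0.5% DMSO controls, were derived from concentration-response curves in human HepaRG cells treated for 48 h at up to 100 uM, with ACTB, GAPDH and POLR2A as normalizers.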

Read-out in test [3]: Interleukin 6 Receptor (IL6R), IL6R (gene 3570)
As to the kind of experiment: LTEA_HepaRG_IL6R: Life Technologies and Expression Analysis (LTEA) Assay for Interleukin 6 Receptor (IL6R) using HepaRG (AID 2283510). In short, it runs like this: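 In this HepaRG screen, test chemicals act on cells for 48 h at up to 100 uM (eight half-log points, duplicate wells). IL6R expression is quantified by qRT-PCR after normalization to ACTB, GAPDH and POLR2A, with DMSO as baseline.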

Read-out in test [4]: Potassium channel subfamily K member 1 (KCNK1), KCNK1 (gene 3775)
Description: LTEA_HepaRG_KCNK1: Life Technologies and Expression Analysis (LTEA) Assay for Potassium channel subfamily K member 1 (KCNK1) using HepaRG (AID 2283511). In short, it runs like this:
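Human HepaRG cultures receive test chemicals for 48 h in 0.5% DMSO, top concentration 100 uM with half-log dilutions. Induction or suppression of KCNK1 mRNA relative to DMSO is derived by bidirectional fitting of qRT-PCR data.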

Read-out in test [5]: Keratin 19 (KRT19), KRT19 (gene 3880)
As to the kind of experiment: LTEA_HepaRG_KRT19: Life Technologies and Expression Analysis (LTEA) Assay for Keratin 19 (KRT19) using HepaRG (AID 2283512). In short, it runs like this:
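KRT19 transcript measured by TaqMan qRT-PCR, referenced to three housekeeping genes, after HepaRG cells received test chemicals for 48 h. Eight half-log concentrations, top 100 uM, 0.5% DMSO vehicle; increases and decreases both fitted.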

Read-out in test [6]: JUN Transcription Factor, JUN (gene 3725)
Description: LTEA_HepaRG_JUN: Life Technologies and Expression Analysis (LTEA) Assay for JUN Transcription Factor using HepaRG (AID 2283513). In a few lines: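 Gene-expression endpoint: JUN mRNA (qRT-PCR, normalized to three reference genes) in HepaRG cultures treated 48 h with chemicals, duplicate wells, 100 uM maximum with half-log dilutions; bidirectional fitting relative to 0.5% DMSO.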

Read-out in test [7]: Lipase C (LIPC), LIPC (gene 3990)
As to the kind of experiment: LTEA_HepaRG_LIPC: Life Technologies and Expression Analysis (LTEA) Assay for Lipase C (LIPC) using HepaRG (AID 2283514). In short, it runs like this:
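In this multiplexed gene-expression screen, human HepaRG cultures received test chemicals for 48 h across eight concentrations with 100 uM highest, in duplicate. Values reflect LIPC mRNA induction or suppression versus DMSO vehicle, from normalized qRT-PCR.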

Read-out in test [8]: Lipoprotein lipase (LPL), LPL (gene 4023)
Description: LTEA_HepaRG_LPL: Life Technologies and Expression Analysis (LTEA) Assay for Lipoprotein lipase (LPL) using HepaRG (AID 2283515). In short, it runs like this: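 Concentration-response testing used half-log steps from 100 uM in 0.5% DMSO on human HepaRG cells, 48 h, duplicate wells. Phenobarbital 1 mM served as induction control; LPL mRNA was normalized to ACTB, GAPDH, POLR2A.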

Read-out in test [9]: MicroRNA 122 (MIR122), gene 406906
Description: LTEA_HepaRG_MIR122: Life Technologies and Expression Analysis (LTEA) Assay for MicroRNA 122 (MIR122) using HepaRG (AID 2283516). Also: the transcript read is the microRNA miR-122. In a few lines:
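Changes in transcript abundance, up or down relative to 0.5% DMSO vehicle, were scored after 48 h chemical treatment of HepaRG cells (maximum 100 uM). Quantification used TaqMan qRT-PCR normalized to housekeeping genes.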

Read-out in test [10]: matrix metalloproteinase-10 (MMP10), MMP10 (gene 4319)
Description: LTEA_HepaRG_MMP10: Life Technologies and Expression Analysis (LTEA) Assay for matrix metalloproteinase-10 (MMP10) using HepaRG (AID 2283517). In a few lines: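 In differentiated HepaRG cultures kept in 0.5% DMSO, test chemicals act for 48 h over an eight-point range with a top dose of 100 uM. Expression is then quantified by TaqMan RT-PCR against ACTB, GAPDH and POLR2A.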

Read-out in test [11]: MYC, MYC (gene 4609)
As to the kind of experiment: LTEA_HepaRG_MYC: Life Technologies and Expression Analysis (LTEA) Assay for MYC using HepaRG (AID 2283518). In a few lines:
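MYC transcript changes, up or down relative to 0.5% DMSO, from TaqMan qRT-PCR normalized to three housekeeping genes. Human HepaRG cultures received chemicals for 48 h at eight half-log concentrations up to 100 uM, in duplicate.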

Read-out in test [12]: matrix metalloproteinase-3 (MMP3), MMP3 (gene 4314)
As to the kind of experiment: LTEA_HepaRG_MMP3: Life Technologies and Expression Analysis (LTEA) Assay for matrix metalloproteinase-3 (MMP3) using HepaRG (AID 2283519). In a few lines:
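Human liver HepaRG cultures received chemicals (top concentration 100 uM, 0.5% DMSO) for 48 h in duplicate. MMP3 mRNA induction or loss was then assessed via TaqMan qRT-PCR with housekeeping-gene normalisation.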

Read-out in test [13]: Paternally Expressed 10 (PEG10), PEG10 (gene 23089)
As to the kind of experiment: LTEA_HepaRG_PEG10: Life Technologies and Expression Analysis (LTEA) Assay for Paternally Expressed 10 (PEG10) using HepaRG (AID 2283520).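 As to AC50: PEG10 transcript by qRT-PCR normalised to ACTB GAPDH and POLR2A.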 In a few lines: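 After 48 h exposure of differentiated HepaRG cells (0.5% DMSO vehicle, eight concentrations up to 100 uM, duplicates), PEG10 mRNA was measured by TaqMan qRT-PCR. Values were normalised to endogenous control genes and analysed bidirectionally against vehicle.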

Read-out in test [14]: Protein phosphatase 2A (PPP2R4), PTPA (gene 5524)
As to the kind of experiment: LTEA_HepaRG_PPP2R4: Life Technologies and Expression Analysis (LTEA) Assay for Protein phosphatase 2A (PPP2R4) using HepaRG (AID 2283522). In a few lines:
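Using HepaRG cultures maintained in 0.5% DMSO, chemicals are tested 48 h at up to 100 uM in duplicate. Induction or suppression of PPP2R4 mRNA, measured by qRT-PCR, is fitted bidirectionally against the vehicle baseline.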

Read-out in test [15]: Phosphatase and tensin (PTEN), PTEN (gene 5728)
Description: LTEA_HepaRG_PTEN: Life Technologies and Expression Analysis (LTEA) Assay for Phosphatase and tensin (PTEN) using HepaRG (AID 2283523). In short, it runs like this: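 Expression of PTEN is quantified in the human liver line HepaRG following two days of dosing (top concentration 100 uM, half-log dilutions, 0.5% DMSO). Values derive from bidirectional curve fitting relative to DMSO controls.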

Read-out in test [16]: solute carrier (SLC22A1), SLC22A1 (gene 6580)
Description: LTEA_HepaRG_SLC22A1: Life Technologies and Expression Analysis (LTEA) Assay for solute carrier (SLC22A1) using HepaRG (AID 2283524).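 As to AC50: differentiated human HepaRG liver cells in serum-free induction medium; TaqMan qRT-PCR normalized to ACTB GAPDH and POLR2A housekeeping genes.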 In short, it runs like this: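 Transcript induction or suppression of SLC22A1 in human HepaRG cultures is scored after 48 h chemical treatment, with DMSO (0.5%) as baseline for bidirectional fitting. Concentrations span eight half-log points topping at 100 uM.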

Read-out in test [17]: Pyruvate Dehydrogenase Kinase 4 (PDK4), PDK4 (gene 5166)
Description: LTEA_HepaRG_PDK4: Life Technologies and Expression Analysis (LTEA) Assay for Pyruvate Dehydrogenase Kinase 4 (PDK4) using HepaRG (AID 2283525). In a few lines:
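Eight-point, half-log concentration series (max 100 uM, 0.5% DMSO) applied to differentiated HepaRG cells for 48 h in duplicate. Endpoint: PDK4 mRNA induction or repression by qRT-PCR against DMSO baseline.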

Read-out in test [18]: NAD(P)H dehydrogenase [quinone] 1 (NQO1), NQO1 (gene 1728)
As to the kind of experiment: LTEA_HepaRG_NQO1: Life Technologies and Expression Analysis (LTEA) Assay for NAD(P)H dehydrogenase [quinone] 1 (NQO1) using HepaRG (AID 2283526). In short, it runs like this: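 In this assay, gene expression is read by qRT-PCR after 48 h exposure of HepaRG cells to eight concentrations (max 100 uM, half-log) in 0.5% DMSO. Each chemical runs in duplicate, and activity is scored relative to vehicle.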

Read-out in test [19]: Nuclear factor erythroid 2-related factor 2 (Homo sapiens) (UniProt Q16236)
Description: LTEA_HepaRG_NFE2L2: Life Technologies and Expression Analysis (LTEA) Assay for Nuclear factor erythroid 2-related factor 2 (NFE2L2) Transcription Factor using HepaRG (AID 2283527).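 As to outcome: TaqMan qRT-PCR transcript level normalised to ACTB GAPDH and POLR2A housekeeping genes.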 In a few lines:
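Human liver HepaRG line treated in duplicate for 48 h with an eight-point series topping at 100 uM. Gene expression of NFE2L2 by qRT-PCR, bidirectionally fitted against the vehicle control.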

More than one record can exist for a structure, and the calls need not agree. The source made the active and inactive calls. The calls were made as follows: active = hit-call score of the fitted dose curve at least 0.9, where 1 is the maximum; inactive = score below 0.9.

Sequence of Nuclear factor erythroid 2-related factor 2 (Homo sapiens) (Q16236 whole entry, looked up): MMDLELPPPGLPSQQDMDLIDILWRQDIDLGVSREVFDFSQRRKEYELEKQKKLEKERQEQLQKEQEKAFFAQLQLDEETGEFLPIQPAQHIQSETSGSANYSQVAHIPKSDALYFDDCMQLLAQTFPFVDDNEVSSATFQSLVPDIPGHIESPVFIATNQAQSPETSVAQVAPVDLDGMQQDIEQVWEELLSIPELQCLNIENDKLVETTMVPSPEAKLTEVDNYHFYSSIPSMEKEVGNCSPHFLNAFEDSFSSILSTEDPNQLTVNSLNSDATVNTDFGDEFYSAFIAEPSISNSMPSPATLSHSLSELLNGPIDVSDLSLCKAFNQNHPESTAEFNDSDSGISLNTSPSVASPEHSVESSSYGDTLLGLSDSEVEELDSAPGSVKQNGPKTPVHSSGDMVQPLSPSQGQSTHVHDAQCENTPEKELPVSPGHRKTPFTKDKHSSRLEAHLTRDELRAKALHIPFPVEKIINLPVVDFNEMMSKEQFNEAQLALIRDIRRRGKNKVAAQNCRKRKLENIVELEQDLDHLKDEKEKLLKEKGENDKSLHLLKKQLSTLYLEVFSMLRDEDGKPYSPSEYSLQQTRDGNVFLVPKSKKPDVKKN

As for `S=C1NCCN1`, the compound was called inactive in [1], in test [2], in test [3], in test [4], in [5] and in test [6]. The compound was classed as inactive in test [7], in [8], in test [9], in [10], in test [11] and in test [12]. In addition, the compound was classed as inactive in [13], in [14], in test [15], in [16], in test [17] and in test [18]. In addition, in test [19], the compound was classed as inactive.

For `CN(C)[C@@H]1C(=O)C(C(N)=O)=C(O)[C@@]2(O)C(=O)C3=C(O)c4c(O)cccc4[C@@](C)(O)[C@H]3[C@H](O)[C@@H]12`, the compound was called inactive in [1], in [2], in [3], in [4], in test [5] and in test [6]. Moreover, the result in [7], in test [8], in test [9], in test [10], in test [11] and in test [12] was inactive. Besides, the result in [13], in test [14], in test [15], in [16], in test [17] and in test [18] was inactive. Moreover, the compound was called inactive in test [19]. Further, in test [12], the AC50 was 5.76 µM (active).

For the compound `CCOP(=O)(OCC)Oc1cc(C)nc(C(C)C)n1`, the compound was called inactive in test [1], in test [2], in test [3], in [4], in [5] and in test [6]. The compound was called inactive in [7], in test [8], in test [9], in test [10], in test [11] and in test [12]. Also, the call in test [13], in [14], in test [15], in test [16], in test [17] and in test [18] was inactive. In addition, the compound was called inactive in [19].

Turning to `CCCSP(=O)(OCC)Oc1ccc(Br)cc1Cl` (centres undefined), the compound was called inactive in test [1], in [2], in test [3], in test [4], in test [5] and in [6]. Also, the outcome in test [7], in test [9], in [10], in [11], in [12] and in [13] was inactive. Also, the compound was called inactive in [14], in [15], in test [16], in [17], in test [18] and in test [19].

With `CCOP(=O)(SC(C)CC)N1CCSC1=O` (centres undefined), the result in test [1], in test [2], in test [3], in test [4], in test [5] and in [6] was inactive. Also, the outcome in [9], in test [11], in [12], in [14], in test [15] and in [16] was inactive. Moreover, the compound was called inactive in [18] and in test [19]. Also, the AC50 is 25.6 µM (active) in test [7], 26.2 µM (active) in test [13] and 21.7 µM (active) in test [17].

As for `CNC(=O)ON=C(C)SC`, the result in test [1], in [2], in test [3], in test [4], in [5] and in test [6] was inactive. For the same compound, the outcome in test [7], in test [9], in [10], in test [11], in [12] and in test [13] was inactive. The result in [14], in [15], in test [16], in [17], in test [18] and in [19] was inactive.

On to `CCOP(=S)(OCC)Oc1ccc2c(C)c(Cl)c(=O)oc2c1`, for which the AC50 is 21.5 µM (active) in test [1]; 29.4 µM (active) in test [5]; 50 µM (active) in [9]; 50 µM (active) in test [11]; 13.2 µM (active) in test [13]; 70 µM (active) in [16]. Further, the values for the AC50 in [17] and in test [19] were 0.837 µM (active) and 22.2 µM (active), respectively. In addition, the call in test [2], in test [3], in test [4], in [6], in [8] and in test [10] was inactive. Also, the outcome in [12], in test [14], in test [15] and in [18] was inactive.
